Among all 5,500 compounds or so, about 2,000 (36%) were called active. Another 18% or so got no clear call; they are omitted. No stated cut-off is given here; in the data, active means normalized growth mostly below about 0.91 (no sharp cut-off); inconclusive means no clear call, values can overlap the other calls; inactive means mostly above about 0.92. This is one part of the list.
Assay: chemical genetic growth profiling, strain panel (AID 1159580);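 further: tested at 20 µM; growth read once vehicle control cultures reached saturation at 30 °C; 1 = growth at the plate median or of vehicle wells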
Conditions: S. cerevisiae deletion strains, growth OD
[1] = locus YHR030C, strain SLT2, stronger effect = lower value
[2] = locus YJL095W, strain BCK1, stronger effect = lower value

Measured: normalized growth

CC(C)C1COc2cc3oc(=O)ccc3cc2O1 (centres undefined)
inactive: locus YGL078C, strain dbp3, stronger effect = lower value 0.976 | locus YIL125W, strain kgd1, stronger effect = lower value 0.958 | locus YKL009W, strain mrt4, stronger effect = lower value 0.916 | locus YKL068W, stronger effect = lower value 0.964 | locus YKL085W, strain MDH1 (second series), stronger effect = lower value 0.945 | locus YKL085W, strain MDH1, stronger effect = lower value 0.945 | locus YNL250W, strain rad50, stronger effect = lower value 0.989 | locus YOL012C, strain htz1 0.681 | locus YPR141C, strain kar3, stronger effect = lower value 0.959
active: locus YBR021W, strain FUR4, stronger effect = lower value 0.0979 | locus YBR229C, strain ROT2, stronger effect = lower value 0.837 | locus YCL029C, strain bik1, stronger effect = lower value 0.616 | locus YDL035C, strain GPR1, stronger effect = lower value 0.389 | locus YDL074C, strain BRE1, stronger effect = lower value 0.287 | locus YDL101C, strain DUN1, stronger effect = lower value 0.293 | locus YDL185W, strain tfp1, stronger effect = lower value 0.874 | locus YDL192W, strain arf1, stronger effect = lower value 0.0841 | locus YDR101C, strain arx1, stronger effect = lower value 0.714 | locus YDR162C, strain NBP2, stronger effect = lower value 0.0569 | locus YDR318W, strain mcm21, stronger effect = lower value 0.546 | locus YDR388W, stronger effect = lower value 0.241 | locus YDR502C, strain sam2, stronger effect = lower value 0.289 | locus YEL061C, strain CIN8, stronger effect = lower value 0.17 | locus YER110C, stronger effect = lower value 0.698 | locus YER155C, strain BEM2, stronger effect = lower value 0.592 | locus YER167W, strain BCK2, stronger effect = lower value 0.503 | locus YGL086W, strain mad1, stronger effect = lower value 0.589 | locus YGL248W, strain PDE1, stronger effect = lower value 0.257 | locus YGR078C, strain PAC10, stronger effect = lower value 0.191 | locus YGR135W, strain pre9, stronger effect = lower value 0.366 | locus YGR252W, strain gcn5, stronger effect = lower value 0.209 | [1] 0.0511 | locus YHR079C, strain IRE1 (second series), stronger effect = lower value 0.89 | locus YHR094C, strain hxt1, stronger effect = lower value 0.92 | locus YHR129C, strain ARP1, stronger effect = lower value 0.396 | locus YHR200W, strain rpn10, stronger effect = lower value 0.433 | locus YIL066C, strain RNR3, stronger effect = lower value 0.223 | locus YIL073C, strain SPO22, stronger effect = lower value 0.122 | locus YIR030C, strain dcg1, stronger effect = lower value 0.701 | [2] 0.0654 | locus YJL134W, strain LCB3, stronger effect = lower value 0.906 | locus YJL168C, strain set2, stronger effect = lower value 0.834 | locus YJL187C, strain SWE1 (second series), stronger effect = lower value 0.497 | locus YJR043C, strain POL32, stronger effect = lower value 0.218 | locus YJR075W, strain HOC1, stronger effect = lower value 0.688 | locus YKR001C, strain vps1, stronger effect = lower value 0.0786 | locus YLR039C, strain RIC1, stronger effect = lower value 0.106 | locus YLR058C, strain SHM2, stronger effect = lower value 0.466 | locus YLR102C, strain apc9, stronger effect = lower value 0.887 | locus YLR262C, strain YPT6, stronger effect = lower value 0.148 | locus YLR268W, strain sec22, stronger effect = lower value 0.443 | locus YLR330W, strain CHS5, stronger effect = lower value 0.0515 | locus YLR342W, strain FKS1 (second series), stronger effect = lower value 0.0669 | locus YLR371W, strain rom2, stronger effect = lower value 0.0882 | locus YLR418C, strain cdc73, stronger effect = lower value 0.125 | locus YML016C, strain PPZ1, stronger effect = lower value 0.381 | locus YML032C, strain rad52, stronger effect = lower value 0.639 | locus YML124C, strain tub3, stronger effect = lower value 0.738 | locus YMR078C, strain ctf18, stronger effect = lower value 0.792 | locus YMR223W, strain ubp8, stronger effect = lower value 0.44 | locus YMR307W, strain GAS1, stronger effect = lower value 0.196 | locus YNL067W, strain RPL9B, stronger effect = lower value 0.711 | locus YNL128W, strain TEP1, stronger effect = lower value 0.348 | locus YNL233W, strain BNI4, stronger effect = lower value 0.285 | locus YNL271C, strain bni1, stronger effect = lower value 0.728 | locus YNL298W, strain CLA4, stronger effect = lower value 0.754 | locus YNL307C, strain MCK1, stronger effect = lower value 0.157 | locus YNL322C, strain KRE1, stronger effect = lower value 0.0872 | locus YNR052C, strain pop2, stronger effect = lower value 0.145 | locus YOL006C, strain TOP1, stronger effect = lower value 0.152 | locus YOL147C, strain pex11, stronger effect = lower value 0.66 | locus YOR061W, strain CKA2, stronger effect = lower value 0.101 | locus YOR069W, strain VPS5, stronger effect = lower value 0.519 | locus YOR136W, strain idh2, stronger effect = lower value 0.842 | locus YOR144C, strain elg1, stronger effect = lower value 0.843 | locus YOR184W, strain ser1, stronger effect = lower value 0.262 | locus YOR316C, strain cot1, stronger effect = lower value 0.875 | locus YPR119W, strain clb2, stronger effect = lower value 0.336 | locus YPR163C, strain tif3, stronger effect = lower value 0.703 | locus YPR167C, strain met16, stronger effect = lower value 0.636 | strain wtn01, stronger effect = lower value 0.394

O=c1ccc2cc(OC3OC(CO)C(O)C(O)C3O)c(O)cc2o1 (centres undefined)
inactive: locus YAL021C, strain ccr4, stronger effect = lower value 0.959 | locus YAL026C, strain drs2, stronger effect = lower value 1 | locus YAL030W, strain snc1, stronger effect = lower value 0.986 | locus YBL061C, strain skt5, stronger effect = lower value 1 | locus YBR009C, strain hhf1, stronger effect = lower value 0.995 | locus YBR023C, strain chs3, stronger effect = lower value 0.992 | locus YBR171W, strain sec66, stronger effect = lower value 1 | locus YBR231C, strain swc5, stronger effect = lower value 1.03 | locus YBR279W, strain paf1, stronger effect = lower value 0.998 | locus YCL011C, strain gbp2, stronger effect = lower value 0.974 | locus YCL016C, strain dcc1, stronger effect = lower value 0.979 | locus YCL069W, strain vba3, stronger effect = lower value 0.983 | locus YCR088W, strain abp1, stronger effect = lower value 0.985 | locus YDL005C, strain med2, stronger effect = lower value 0.989 | locus YDL040C, strain nat1, stronger effect = lower value 0.991 | locus YDR001C, strain nth1, stronger effect = lower value 0.972 | locus YDR069C, strain doa4, stronger effect = lower value 0.998 | locus YDR137W, strain rgp1, stronger effect = lower value 0.976 | locus YDR159W, strain sac3, stronger effect = lower value 1.06 | locus YDR195W, strain ref2 0.973 | locus YDR297W, strain sur2, stronger effect = lower value 0.995 | locus YDR334W, strain swr1, stronger effect = lower value 0.991 | locus YDR335W, strain msn5, stronger effect = lower value 0.991 | locus YDR392W, strain spt3, stronger effect = lower value 0.927 | locus YEL003W, strain gim4, stronger effect = lower value 1 | locus YEL037C, strain rad23, stronger effect = lower value 0.986 | locus YEL061C, strain CIN8 (second series), stronger effect = lower value 0.984 | locus YER015W, strain faa2, stronger effect = lower value 1 | locus YER016W, strain bim1, stronger effect = lower value 0.993 | locus YER111C, strain swi4, stronger effect = lower value 1.01 | locus YER155C, strain BEM2 (second series), stronger effect = lower value 1.07 | locus YFR010W, strain ubp6, stronger effect = lower value 0.997 | locus YGL167C, strain pmr1, stronger effect = lower value 0.989 | locus YGL173C, strain kem1, stronger effect = lower value 0.998 | locus YGL227W, strain vid30, stronger effect = lower value 0.989 | locus YGL240W, strain doc1, stronger effect = lower value 1.04 | locus YGL253W, strain hxk2, stronger effect = lower value 0.996 | locus YHR013C, strain ard1, stronger effect = lower value 0.992 | locus YHR027C, strain rpn1, stronger effect = lower value 0.977 | [1] 0.985 | locus YHR079C, strain IRE1, stronger effect = lower value 0.969 | locus YHR142W, strain chs7, stronger effect = lower value 0.959 | locus YJL092W, strain hpr5, stronger effect = lower value 0.981 | locus YJL095W, strain BCK1 (second series), stronger effect = lower value 0.995 | [2] 0.968 | locus YJL115W, strain asf1, stronger effect = lower value 0.973 | locus YJL129C, strain trk1, stronger effect = lower value 1 | locus YJL154C, strain vps35, stronger effect = lower value 0.981 | locus YJL164C, strain tpk1, stronger effect = lower value 0.947 | locus YJL166W, strain qcr8, stronger effect = lower value 1 | locus YJR066W, strain TOR1, stronger effect = lower value 0.919 | locus YKL160W, strain elf1, stronger effect = lower value 0.966 | locus YKR026C, strain gcn3, stronger effect = lower value 1 | locus YKR091W, strain srl3, stronger effect = lower value 0.989 | locus YLL001W, strain dnm1, stronger effect = lower value 0.993 | locus YLL026W, stronger effect = lower value 0.988 | locus YLL041C, strain sdh2, stronger effect = lower value 0.983 | locus YLR027C, strain aat2, stronger effect = lower value 1.01 | locus YLR113W, strain HOG1, stronger effect = lower value 0.973 | locus YLR221C, strain rsa3, stronger effect = lower value 1.04 | locus YLR258W, strain gsy2, stronger effect = lower value 0.972 | locus YLR262C, strain YPT6 (second series), stronger effect = lower value 0.98 | locus YLR320W, strain mms22, stronger effect = lower value 1.04 | locus YLR342W, strain FKS1, stronger effect = lower value 0.995 | locus YLR357W, strain rsc2, stronger effect = lower value 1 | locus YLR370C, strain arc18, stronger effect = lower value 1.02 | locus YLR384C, strain iki3, stronger effect = lower value 1.01 | locus YML120C, strain ndi1, stronger effect = lower value 0.988 | locus YMR058W, strain fet3, stronger effect = lower value 1 | locus YMR125W, strain sto1, stronger effect = lower value 0.92 | locus YMR129W, stronger effect = lower value 0.993 | locus YMR205C, strain PFK2, stronger effect = lower value 0.969 | locus YMR231W, strain pep5, stronger effect = lower value 1 | locus YNL071W, strain lat1, stronger effect = lower value 0.988 | locus YNL183C, strain NPR1, stronger effect = lower value 0.897 | locus YNL209W, strain ssb2, stronger effect = lower value 0.99 | locus YNL248C, strain rpa49, stronger effect = lower value 1.04 | locus YNL322C, strain KRE1 (second series), stronger effect = lower value 1.01 | locus YNR049C, strain mso1, stronger effect = lower value 0.982 | locus YOR001W, strain rrp6, stronger effect = lower value 1.02 | locus YOR070C, strain gyp1, stronger effect = lower value 0.998 | locus YOR080W, strain dia2, stronger effect = lower value 1.01 | locus YOR083W, strain WHI5, stronger effect = lower value 0.964 | locus YOR106W, strain vam3, stronger effect = lower value 0.939 | locus YOR231W, strain MKK1, stronger effect = lower value 0.973 | locus YOR265W, strain rbl2, stronger effect = lower value 1 | locus YOR270C, strain vph1, stronger effect = lower value 1.03 | locus YOR290C, strain snf2, stronger effect = lower value 0.919 | locus YPL051W, strain arl3, stronger effect = lower value 1.02 | locus YPL078C, strain atp4, stronger effect = lower value 0.935 | locus YPL106C, strain sse1, stronger effect = lower value 1.01 | locus YPL240C, strain hsp82, stronger effect = lower value 0.998 | locus YPL256C, strain CLN2, stronger effect = lower value 0.956

From PubChem BioAssay AID1159580 (chemical genetic matrix, 2015)
